Rows were chosen to be rich in hits. Some 1.2% of all compounds tested hit in one or more screens of this group.
BRCA1 expr up = activators of BRCA1 expression; MCF7-BRCA1-FFLuc reporter, luminescence, 48 h; response scale: scaled: vehicle 0%, 10 µM genistein 100%; Potency, µM (titrated, usually from 46.1 µM), inactives show top-dose activation, most hits filed as activators; 380,000 compounds, 1.1% hits; AID 624202; further: nearly all actives have a fitted effect of over 80% in size
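Luminescence from a BRCA1-driven firefly luciferase in MCF7 cells was the read-out, taken 15 min after substrate addition following 48 h compound exposure at 37 °C. Data were normalized to a 10 microM genistein control and DMSO vehicle.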
Apoferritin bind = candidate novel general anesthetic via apoferritin binding | Potency, µM (top dose mostly 77.5 µM), for the others: top-dose activity change, negative = displacement, actives largely listed as inhibitors | apoferritin/1-aminoanthracene competitive binding, fluorescence | P02791 | AID 485281 | 350,000 compounds, 0.074% hits; further: on the % scale 0 is the no-effect control and ±100 the full control effect; nearly all actives have a fitted effect of over 20% in size
Target sequence (P02791 2-175 limits assumed): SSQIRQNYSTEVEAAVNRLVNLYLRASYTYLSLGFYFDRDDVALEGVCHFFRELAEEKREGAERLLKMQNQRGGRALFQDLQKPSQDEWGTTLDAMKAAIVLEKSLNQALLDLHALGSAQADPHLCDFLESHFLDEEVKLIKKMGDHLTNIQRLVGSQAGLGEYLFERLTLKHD
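Concentration-response curves derived by four-parameter Hill fitting of normalized fluorescence, where compounds displaced 1-AMA from 10 uM horse apoferritin following a brief 10 min room-temperature incubation; propofol titration acted as positive control.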
GoLoco inh red = blocks human Gai1 binding to RGS12 GoLoco peptide, red readout | P63096 | Gai1:RGS12 GoLoco peptide FP, rhodamine, 10 min | Potency, µM (doses to about 61.6 µM), for inactives: top-dose activity, negative = inhibition, most hits filed as inhibitors | 230,000 compounds, 0.44% hits; active means well fitted inhibition curve with a large enough effect, not every such curve was filed as active; inactive means no such curve, though single readings can be large or run the other way; further: on the % scale 0 is the no-effect control and ±100 the full control effect; nearly all actives have a fitted effect of over 30% in size
ERG-DNA inh = blocks human ERG Ets domain binding to DNA; AID 624246; 370,000 compounds, 0.028% hits; P11308; fluorescence polarization, His-ERG Ets domain / labelled DNA; Potency, µM (doses to about 76.9 µM), for the others: at the top dose FP activity, negative = inhibition, most hits filed as inhibitors; active means well fitted inhibition curve with a large enough effect in the polarisation, with a control signal flat; inconclusive means small, poorly fitted or top-dose-only effect, or effect the other way, or a change in a side signal; inactive means no such curve, though single readings can be large or run the other way; the % refers to the polarisation;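 further: polarization taken with two DNA probes labelled with fluorescein and Texas red; % of control where 0% means no effect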
Target sequence (P11308 whole entry, looked up, the tested form may be a part): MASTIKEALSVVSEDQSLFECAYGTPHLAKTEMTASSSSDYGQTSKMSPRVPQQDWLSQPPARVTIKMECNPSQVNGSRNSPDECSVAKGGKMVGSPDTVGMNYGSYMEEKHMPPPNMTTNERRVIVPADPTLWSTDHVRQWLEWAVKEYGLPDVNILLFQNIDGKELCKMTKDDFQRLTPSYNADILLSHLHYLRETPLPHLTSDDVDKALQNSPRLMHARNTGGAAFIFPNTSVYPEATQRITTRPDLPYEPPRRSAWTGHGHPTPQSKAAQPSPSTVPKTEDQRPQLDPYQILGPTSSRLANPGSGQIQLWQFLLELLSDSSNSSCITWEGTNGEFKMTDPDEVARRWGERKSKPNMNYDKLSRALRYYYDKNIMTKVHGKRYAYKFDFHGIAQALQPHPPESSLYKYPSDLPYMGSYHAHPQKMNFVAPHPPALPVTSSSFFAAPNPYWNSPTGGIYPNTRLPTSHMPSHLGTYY
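His-tagged ERG Ets domain (1 uM in the protein solution; 300mM KCl, 50mM Tris-HCl, 1mM EDTA, 1mM DTT, pH 7.5) received compound, then a probe mix of 5 nM fluorescein-DNA and 100nM Texas-615-DNA. Fluorescence polarization was read for both dyes.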
* = called active by the depositor; u = inconclusive; x = no result shown; ! = repeats disagree; [ ] = dose if it differs, or a comment. Unless noted, the call rests on the fitted dose curve; in most records, active means well fitted curve in the direction sought with a large enough effect; inconclusive means small, poorly fitted or top-dose-only effect, or another doubt; inactive means no such curve, though single readings can be large; an effect the other way counts as inactive or inconclusive. Potency means the concentration at half of the fitted maximal effect.

SMILES	BRCA1 expr up	Apoferritin bind	GoLoco inh red	ERG-DNA inh
CC(C)(C)C1CCC(OC(=O)C[N+]2(C)CCCC2)CC1 (stereo not given)	-33.8%	-11.2%	7.08µM*	-4.2%
CO[C@]12C[C@@H](COC(=O)c3cncc(Br)c3)CN(C)[C@@H]1Cc1cn(C)c3cccc2c13	x	x	12.6µM*!	x
CN(CCN1CCOCC1)C(=O)c1cc(COc2ccc(F)cc2Cl)on1	18.9%	x	x	x
COc1cccc2c1C(=O)c1c(O)c3c(c(O)c1C2=O)C[C@@](O)(C(=O)CO)C[C@H]3O[C@H]1C[C@@H](N)[C@H](O)[C@@H](C)O1.[W]	x	x	-17.5%[14.2 µM]	x
C=CCSc1nn2c(=O)c3ccccc3nc2s1	2.82µM*	-23.2%	-3.7%	20.5%
O=C(CCCc1ccccc1)Nc1ccccn1	62.7%	-9.9%	12.0%	-7.6%
CC(=O)c1cccc(NC(=S)NC(=O)c2ccc(C)cc2)c1	7.94µM*	-17.1%	9.7%	2.3%
COc1ccc(/C=N/N=C2/CC(C)(C)Cc3n[nH]c(=O)cc32)cc1	-10.1%	-11.6%	28.2µM*	14.5%
COc1cc(OC)c(NC(=O)Nc2ccc3c(c2)N(C)C(=O)c2ccccc2S3)cc1Cl	x	-7.6%	x	-0.2%
O=C(Cc1ccc(Cl)cc1)Nc1ccc(Cl)cn1	u	-8.9%	x	3.0%
CCNC(=S)N/N=C(\C)c1ccc(N2CCOCC2)cc1	9.9%	3.9%	11.5%	2.7%
CC(=O)Nc1ccc(Oc2ccc([N+](=O)[O-])cc2Cl)cc1	12.3%	15.8µM*	-9.3%	2.6%
COc1ccc2nc3c(cc2c1)Cn1c-3nc2ccccc2c1=O	x	7.7%	x	x
CCC(=O)NCCc1nc2cc(NC(=O)COc3ccccc3)ccc2n1C	8.91µM*	12.6%	x	8.5%
COCc1ccc(C(=O)N(C)CC2CCCN(CCc3ccc(OC)cc3)C2)o1 (stereo not given)	12.6µM*	-11.3%	x	9.7%
C=C1c2ccccc2O[C@H](C(=O)OCC)[C@@H]1C1CCCCC1 (tested in a mixture with another compound)	x	-0.9%[110 µM]	-19.9%[88.7 µM]	x
O=c1oc(CCCO)cc2ccc(Br)cc12	12.0%	x	x	8.2%
Cc1ccc2c(N)c(C)ccc2c1	-10.2%	-8.1%	7.3%	-11.0%
Cn1c(=O)cc2c3c(c(N4CCCCC4)ccc31)C(=O)c1ccccc1-2	-48.4%	-4.3%	15.8µM*	u
S=c1ncc2n[nH]nc2[nH]1	6.9%	x	x	x
COc1ccc(-c2cn3c(n2)sc2cc(C(=O)Nc4cc(Cl)ccc4C)ccc23)cc1	x	-1.5%	x	-3.2%
N#Cc1nc(-c2ccc(OCc3ccccc3Cl)cc2)oc1N1CCCCCC1	5.3%	x	x	x
O=C(O)c1cnn(-c2nc(-c3ccc(Br)cc3)cs2)c1C(F)(F)F	5.01µM*	-1.3%	x	-15.4%
COc1cc(C2c3cc4c(cc3C(OC3OC5COC(C)O[C@@H]5C(O)C3O)C3COC(=O)C23)OCO4)cc(OC)c1O (stereo not given in full)	x	-6.2%	2.9%	x
COc1ccc2sc(C)cc(=O)c2c1	14.9%	x	x	x
SMILES	BRCA1 expr up	Apoferritin bind	GoLoco inh red	ERG-DNA inh
CN1CCN(C(=O)/C=C/c2ccc3c(c2)OCO3)CC1	12.2%	-5.5%	9.6%	-0.6%
Cc1cc(O)cc2c1O[C@](C)(CCC(=O)O)CC2	0.0%	x	x	x
COc1cc(CNCc2ccccn2)ccc1OCC(N)=O	5.8%	-2.9%	-8.8%	x
Oc1ccccc1/C=N/n1c(COc2ccccc2)n[nH]c1=S	0.1%	-5.3%	x	28.2µM*
Cc1cc(C=Nc2ccc(/C=C/c3ccnc4ccccc34)cc2)ccc1N(C)C	18.2%	x	x	x
O=C(C[n+]1ccccc1Br)c1ccc2c(c1)CCCC2	20.8%	x	x	x
O=C1c2ccccc2C(=O)c2c1cccc2N1CCCC1	-6.7%	u	78.3%	9.1%
O=C1[C@@H]2[C@H]3[C@H](O)[C@H](O)C/C(=N/OC[C@@H](O)COCc4ccco4)[C@H]3CC[C@H]2C(=O)N1c1ccc(F)cc1F	x	-14.0%[15.3 µM]	x	x
COc1ccc(OCc2cc(C(=O)N(C)Cc3cnccn3)no2)c(Cl)c1	8.91µM*	-21.4%	x	-14.5%
CNC(=S)Nc1cccc(C(=O)OC)c1	7.08µM*	-1.7%	-3.3%	2.5%
COc1ccc(CC(=O)OCC(=O)c2c[nH]c3ccccc23)cc1	-18.5%	x	x	5.4%
O=C(Nc1ccc2c(c1)OCO2)c1cnc2n(c1=O)CCS2	2.51µM*	-3.6%	0.2%	-8.9%
O=C(CCc1ccccc1)Nc1nc2c(F)cc(F)cc2s1	10µM*	-0.9%	21.1%	1.0%
O=C(NCCc1cccs1)C1CCC(=O)N(CCc2cccc(F)c2)C1 (stereo not given)	-4.7%	3.4%	x	3.1%
CC(=O)c1ccc(NC(=O)CSc2nccn2Cc2ccco2)cc1	x	-8.6%	x	-8.5%
CN1/C(=C\C(=O)c2cccc([N+](=O)[O-])c2)Sc2ccccc21	2.24µM*	3.2%	x	0.3%
Cc1ccc2nc(-c3ccncc3)[nH]c2c1	2.82µM*	0.3%	x	8.1%
O=C(Nc1ccc(NC(=O)C2CC2)cn1)c1ccccc1	u	-2.8%	x	-6.5%
CCOc1ccc(N=C2NC(=O)S/C2=C\c2ccc(N(C)C)cc2)cc1	3.16µM*	-6.7%	-3.5%	-21.8%
COc1ccc(-c2c(C#N)c(SCC(=O)Nc3ccccc3C)nc(C)c2C(=O)Nc2ccccc2)cc1OC	x	2.0%	x	15.5%
Cc1ccc2nc(NCc3ccccc3)c(C=NCc3ccccc3)c(=O)n2c1	12.6µM*	-12.7%	7.7%	-11.7%
CC(=O)c1ccc(NC(=O)CSc2nccn2CCc2ccccc2)cc1	12.6µM*	u	4.1%	6.9%
CCc1ccc(S(=O)(=O)c2cn(C)c3cc(N4CCC(C)CC4)c(F)cc3c2=O)cc1	x	-8.3%	x	-0.9%
CC(=O)Nc1ccc(Oc2cc(N)cc([N+](=O)[O-])c2)cc1	29.7%	-8.3%	-10.7%	-1.3%
COc1cc2c(NC3CCN(C(C)C)CC3)nc(N3CCCN(C)CC3)nc2cc1OCCOCCN1CCCC1	-58.3%	x	x	x
SMILES	BRCA1 expr up	Apoferritin bind	GoLoco inh red	ERG-DNA inh
COc1cc(OC)cc(-c2noc(-c3csc([C@@H]4C[C@H](O)[C@@H](CO)O4)n3)n2)c1	10µM*	x	x	x
NC(=O)C1CCCN1C(=O)C(Cc1cnc[nH]1)NC(=O)C1CCC(=O)N1 (stereo not given)	x	2.3%	x	x
Cc1ccnc(NC(=O)CCNC(=O)c2ccc(Cl)cc2)c1	12.6µM*	-1.6%	x	-6.8%
COc1ccc(N=C2C(=S)N(c3ccc(OC)cc3)C(=NS(=O)(=O)c3ccccc3)N2c2ccccc2)cc1	3.55µM*	x	x	10.7%
CCc1nnc(NC(=O)C23CC4CC(CC(C4)C2)C3)s1	11.2µM*	-10.0%	x	1.2%
O=C(N/N=C/c1ccccc1)c1ccc(-c2ccccc2)cc1	59.4%	-3.7%	x	-5.4%
CCCCc1nc2c(c3c1C[C@H](C)OC3)CN(S(=O)(=O)c1ccc(Cl)c3nonc13)CC2	x	x	2.2%[14.2 µM]	x
O=c1c(Cl)c(Nc2cccc(Cl)c2)cnn1-c1nc2ccccc2s1	14.1µM*	-8.4%	12.2%	-3.4%
CC(C)CCC[C@@H](C)[C@H]1CC[C@H]2[C@@H]3CC=C4CC(O)CC[C@]4(C)[C@H]3CC[C@]12C (stereo not given in full)	x	-1.0%	x	x
COc1ccccc1NC(C)C(=O)c1c[nH]c2ccccc12 (stereo not given)	12.6µM*	x	x	x
CCOc1ccc(NC(=O)Cc2ccccc2)cc1	7.08µM*	-14.6%	23.9%	-0.9%
COc1ccc2sc3ccccc3c(=O)c2c1	5.62µM*	155.3%	5.6%	-2.0%
COc1ccc2nc(N3CCCCC3)c(C#N)cc2c1	11.2µM*	234.1%	0.5%	-1.0%
